# Screening data deposited in PubChem by Sanford-Burnham Center for Chemical Genomics.
# MLLE-PAM2 inh: inhibitors of PABP1 MLLE–PAM2 peptide binding, primary screen, biochemical, fluorescence polarization, FITC-PAM2, GST-MLLE. inhibition, % at 20 µM. AID 588489, 2011. Polyadenylate-binding protein 1 (Homo sapiens), P11940. 0.36% of 360,000 active; in the data active = inhibition above about 35%, passing the limit was not always enough;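 note: plate controls were DMSO wells with GST-MLLE for no effect and wells lacking GST-MLLE protein for full effect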
# PHOSPHO1 block: PubChem AID 1565 | recombinant PHOSPHO1, absorbance phosphatase assay | inhibition, % at 13.3 µM | 1.1% of 290,000 active; in the data active = inhibition above about 60%
# Target sequence (Q8TCT1 whole entry, looked up): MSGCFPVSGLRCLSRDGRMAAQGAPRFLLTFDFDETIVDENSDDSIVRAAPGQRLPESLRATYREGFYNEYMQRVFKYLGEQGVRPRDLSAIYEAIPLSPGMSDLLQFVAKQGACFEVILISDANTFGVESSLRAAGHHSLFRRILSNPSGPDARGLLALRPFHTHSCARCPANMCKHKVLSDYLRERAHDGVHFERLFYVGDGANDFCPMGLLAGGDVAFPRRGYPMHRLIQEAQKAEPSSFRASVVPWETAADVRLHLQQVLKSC
# eIF4H inh: human eIF4H binding inhibitors, primary screen, translation initiation inhibitor project, biochemical, uHTS, fluorescence polarization; AID 2012, 2009; Eukaryotic translation initiation factor 4H (Homo sapiens), Q15056; 0.94% of 290,000 active; inhibition, % at 35 µM; eIF4H fluorescence polarization binding assay;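 note: calls also rest on retests at 20 µM and on dose response follow-up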
# PABP polyA inh: PABP poly(A) RNA binding inhibitors, primary screen, biochemical, fluorescence polarization, uHTS; Polyadenylate-binding protein 1 (Homo sapiens), P11940; calls only at 35 µM; 1% of 290,000 active; AID 2014, 2009;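 note: calls also rest on retests at 20 µM and on dose response follow-up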
# APOBEC3G inh: APOBEC3G DNA deaminase inhibitors, primary screen, biochemical, fluorescence, single-stranded DNA substrate, uHTS; inhibition, % at 20 µM; AID 493012, 2011; recombinant A3G, ssDNA deamination FAM/TAMRA fluorescence; 0.28% of 330,000 active;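 active = inhibition of at least 40% at 20 µM, with no more than 30% in the related APOBEC3A deaminase screen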;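 note: plate controls were DMSO wells with A3G for no effect and wells lacking A3G enzyme for full effect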
# APOBEC3A inh: APOBEC3A ssDNA deaminase inhibitors, primary screen, selectivity assay for APOBEC3G inhibitor project, biochemical, FAM/TAMRA oligo cleavage fluorescence. DNA dC->dU-editing enzyme APOBEC-3A (Homo sapiens), P31941. recombinant A3A, FAM/TAMRA ssDNA deamination fluorescence. inhibition, % at 20 µM. 0.41% of 330,000 active. AID 493011, 2011;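 active = at least 40% inhibition at 20 µM here, with at most 30% in a related deaminase screen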;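 note: plate controls were A3A with DMSO for no effect and wells lacking A3A enzyme for full effect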
# Target sequence (P31941 whole entry, looked up): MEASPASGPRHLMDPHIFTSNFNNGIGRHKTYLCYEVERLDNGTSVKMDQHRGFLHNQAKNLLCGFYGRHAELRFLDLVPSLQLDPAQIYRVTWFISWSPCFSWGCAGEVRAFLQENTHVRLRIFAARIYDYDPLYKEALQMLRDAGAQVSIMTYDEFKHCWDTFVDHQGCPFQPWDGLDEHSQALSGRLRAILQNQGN
# * = called active by the depositor; i = inactive; ? = inconclusive; · = no result shown; + = active, no number. Shown are actives, neighbours in structure and some others; about 2.6% of the full set was active somewhere. Unless noted, the rule behind the calls is not given here.
SMILES,MLLE-PAM2 inh,PHOSPHO1 block,eIF4H inh,PABP polyA inh,APOBEC3G inh,APOBEC3A inh
CCOC(=O)c1cn(CC)c2ccc(Br)cc2c1=O,-81,78*,-11,i,9,35
Cc1ccc(OCC(=O)NC(=S)Nc2ccc(Br)c(C)n2)cc1,-59,84*,-5,i,-5,-5
CCc1nc(CN2CCCC(C(=O)c3ccc4c5c(cccc35)CC4)C2)c(C)[nH]1 (stereo unspecified),6,60*,-7,i,-8,-3
O=c1[nH]c(/C=C\c2ccc(O)c(Cl)c2)nc(O)c1[N+](=O)[O-],0,22,-4,i,3,2
CCC(CC)C(=O)Nc1cc([N+](=O)[O-])ccc1Cl,2,5,-3,+,-4,-3
O=C(CSc1nncc2ccccc12)N1CCOCC1,42*,31,-6,i,-8,-13
O=C(NC1=C(Nc2ccc(Cl)cc2)C(=O)c2ccccc2C1=O)c1ccccc1,21,-5,1,i,0,5
O=C1Cc2cccc(=O)c(O)c2C(=O)O1,9,·,·,·,·,·
C[C@@H]1CN([C@@H](C)CO)C(=O)CCCn2cc(nn2)CO[C@H]1CN(C)S(=O)(=O)c1cccc(F)c1,-1,·,·,·,·,·
CCOc1ccc(S(=O)(=O)NCCC(=O)NCC2(N3CCCCC3)CCCCC2)cc1,-7,41,94*,+,-1,5
Cc1nc2ccccc2c(=O)n1/N=C/c1c(O)ccc2ccccc12,-9,19,-3,i,-3,-2
COCCn1c(SCC(=O)Nc2sccc2C(N)=O)nnc1-c1ccncc1,-13,2,30,i,-6,8
CC(=O)Nc1ccc(Sc2ncccc2C(=O)Nc2ccc(F)cc2)cn1,-3,62*,4,i,-6,-10
CCC(=O)c1ccc(OCC(=O)OCC(=O)Nc2cccc(S(=O)(=O)N3CCOCC3)c2)cc1,-1,·,·,·,·,·
Cn1ncc2nc[nH]c(=O)c21,0,-18,?,+,-4,-1
COc1cc(C2NC(=O)CCC2[N+](=O)[O-])cc(OC)c1OC (stereo unspecified),0,5,96,i,0,2
COC(=O)C[C@H](NC(=O)Cn1cnc2c(SC)nc(N)nc21)C(=O)OC,-8,·,·,·,-10,-5
O=c1/c(=C/c2ccco2)sc2n1CN(c1cccc(Br)c1)CN=2,-83,39,51*,+,-2,2
Cc1cc(/C=C2\Sc3ccccc3N2C)cc(C)[n+]1CC1CCCO1 (stereo unspecified),-56,-13,0,i,11,29
O=C(c1cc(COc2ccc(F)cc2F)on1)N1CCCC(c2ccccc2)C1 (stereo unspecified),-8,60*,-5,i,-4,2
Nn1cc(-c2ccccc2)nc1SCC(=O)NCCN1C(=O)CSC1=O,27,82*,5,i,-6,-4
O=C1C(=Cc2ccc(Br)o2)C(=O)c2ccccc21,23,-8,89*,+,·,·
COc1ccc(OCC(O)CNS(=O)(=O)c2ccc(NC(C)=O)cc2)cc1 (stereo unspecified),9,0,-3,i,-3,-1
N#CC1=C(S)N=C(N)C(c2nc(-c3ccccc3)cs2)C12CCCCC2 (stereo unspecified),-24,64*,-6,i,-5,-5
C=CCC1(CC=C)CCCN1Cc1nc(COc2ccccc2)no1,-31,20,59*,i,-4,-2
SMILES,MLLE-PAM2 inh,PHOSPHO1 block,eIF4H inh,PABP polyA inh,APOBEC3G inh,APOBEC3A inh
COc1ccc(NS(=O)(=O)c2cccc(C(=O)OCC(=O)N3CCN(c4ccc(OC)cc4)CC3)c2)cc1,-1,·,·,·,-2,-1
Nn1c(SCC(=O)N2CCCc3ccccc32)nncc1=O,7,28,-8,i,-9,-1
Cc1ccc(-c2cc(C(=O)Nc3ccc(S(=O)(=O)Nc4nccs4)cc3)c3ccccc3n2)c(C)c1,22,-31,60*,+,-3,-1
COc1ccc(Cl)cc1S(=O)(=O)N1CCC(C(=O)NC2CCCC2)CC1,13,-9,13,i,1,-2
O=C(CC(SCCO)c1ccc2c(c1)OCO2)c1cccs1 (stereo unspecified),43*,83*,6,i,-4,0
CNC(=S)NNC(=O)c1sccc1OCc1ccc(C)cc1,-25,74*,3,i,-11,-5
O=C(CCc1c[nH]c2ccccc12)NCc1ccc2c(c1)OCO2,-16,61*,-11,i,-1,2
COc1ccccc1/C=C/C=N/n1c(-c2cc(C)[nH]n2)n[nH]c1=S,11,62*,-1,i,36,0
COC(=O)C1=C(C)N(Cc2ccccc2)C(=NCc2ccccc2)N[C@H]1c1cccc(C(F)(F)F)c1,-37,·,·,·,-1,19
CNc1ncnc2c1ncn2[C@H]1CN(Cc2cccc3ccccc23)C[C@@H](CO)O1,2,·,·,·,·,·
O=[N+]([O-])c1c(Nc2ccc(O)cc2)cc(Cl)c2nonc12,39*,18,9,i,6,-1
Cc1cc(C)cc(N2C(=O)CC(Sc3ccccc3C(=O)O)C2=O)c1 (stereo unspecified),41*,-14,-4,i,8,3
COc1ccc(C2NN=C(c3ccc(C)cc3)S2)cc1 (stereo unspecified),-26,22,-14,i,·,·
COc1ccc(Cl)cc1-c1nc(SCC(=O)N(C)C)n[nH]1,4,-16,3,i,-1,6
COC(=O)c1cc2c(C(F)(F)F)nn(C)c2s1,6,-6,-5,i,-3,-2
O=S(=O)(c1ccc(Br)cc1)N1CCN=C1SCc1cccc(F)c1,3,27,-9,i,-3,-1
CC1=C/C(=C\c2ccc(Br)o2)C(=O)O1,2,-22,86,i,51,86
CC(=C\c1ccccc1)/C=C1/SC(=S)N(CCCC(=O)O)C1=O,14,39,6,i,-8,-3
